Laboratory results as given in PubChem BioAssay AID504434 (National Center for Advancing Translational Sciences (NCATS), 2011).
The source made the active and inactive calls. Where a call stands in place of a potency, no number is given. Calls follow the shape of the dose curve; as a rule, active = well fitted curve in the direction sought with a large enough effect; inconclusive = small, poorly fitted or top-dose-only effect, or effect the other way, or another doubt; inactive = no such curve, though single readings can be large or run the other way.

Assay: Secondary Assay for lipid storage modulators: AML12 cell LDSA assay for probe SAR
Conditions: AML12 lipid droplet accumulation, BODIPY 493/503 imaging, oleate; series mostly up to 46.1 µM
Excerpt: NIH Molecular Libraries Probe Production Centers Network [MLPCN] NIH Chemical Genomics Center [NCGC] MLPCN Grant: 1 R03 MH085686-01 Assay Submitter (PI): Beller, Mathias; Max-Planck-Institut fur Biophysikalische Chemie NCGC Assay Overview: Storing lipids as a reservoir for energy or the anabolism of elementary metabolites is a common feature of probably all cells and is conserved from bacteria to humans. The universal cellular lipid storage organelle is the so-called lipid storage droplet (LD). Although ubiquitous, LDs share a simple structure composed of a hydrophobic core that harbors the storage lipids, which is shielded by a droplet-specific phospholipid monolayer to which proteins are attached. The current model of LD biogenesis involves an incorporation of the lipid core into the membrane leaflets of the endoplasmic reticulum (ER) followed by a subsequent budding-like maturation of a LD, which ultimately pinches off. Once released, LD volume can increase by localized lipogenesis or fusion of existing droplet. Storage lipids are re-mobilized enzymatically by lipase activity. Lipase regulation in the adipocyte is heavily studied and involves multiple components including catecholamine signaling, the LD-associated proteins Perilipin and comparative gene identification (CGI-58) and at least two lipases named hormone sensitive lipase (HSL) and adipocyte triglyceride lipase (ATGL). LD regulation outside of the adipocyte is poorly understood and only few components are known. However, there is an urgent need to learn more about ectopic fat depots as mislocalized storage of lipids, for example in the liver or muscle, is an eminent health problem associated with insulin resistance or the metabolic syndrome.
NCGC Assay Protocol Summary: The assay was performed with AML12 cells, using an oleic acid feeding protocol similar to the S3 assay. We dispensed 4 uL of cells to give 700 cells/well into Greiner bio-one 1,536-well plates (black walled, clear bottom). Triacsin C (Sigma-Aldrich T-4540), an inhibitor of long-chain fatty acyl CoA synthetase that blocks synthesis of triglycerides, was used as a positive control for lipid under-storage using a final concentration of 20 uM. The orexin antagonist, SB408124 - previously identified to stimulate lipid over-storage, was used as a positive control for lipid over-storage using a final concentration of 20 uM. A total of 23 nL of compound solution of different concentrations were transferred to the assay plates using a Kalypsys pin tool equipped with a 1,536-pin array containing 10-nL slotted pins (FP1S10, 0.457-mm diameter, 50.8 mm long; V&P Scientific). One microliter of oleic acid was added (400 uM final concentration), and the plate was lidded with stainless steel rubber gasket lined lids containing pinholes. After 18-24 h incubation at […] and 95% humidity, 4 uL of the dyes BODIPY 493/503 (Molecular Probes) and the Cell Tracker Red CMTPX dye (Molecular Probes) were added to the wells to stain lipid droplets and enumerate cell number, respectively. Fluorescence was detected by excitation of the fluorophores with a 488-nm laser on an Acumen Explorer (TTP Lab Tech). The total intensity in channel 2 (500-530 nm) reflected lipid droplet accumulation. Cells were detected using channel 3 (575-640 nm) with 5-um width and 100-um depth filters. The ratio of the number of objects in PMT channel 2 over the number of objects in PMT channel 3 was also calculated. Percent activity was computed relative to an internal control (100% inhibited lipid droplet deposition due to the presence of 20 uM Triacsin C), which was added to 32 wells/plate.

Compound | Potency
COc1ccc(Cl)cc1NC(=S)N1CCN(c2ccccc2F)CC1 | inactive
CCOC(=O)C1CCN(C(=O)C(C)(C)NC(=O)Nc2ccc3sccc3c2)CC1 | inactive
COc1cccc(-n2ncc3c2CCCC3NC(=O)c2ccccn2)c1 (centres undefined) | 44.5 nM [inconclusive] (active)
COCCn1c(-c2ccc(C)cc2)cnc1SCC(=O)Nc1nc(C)cs1 | inactive
CCOc1ccc(CCNC(=O)c2cc3sccc3[nH]2)cc1OCC | inactive
O=C(NC1CCCc2c1cnn2-c1ccc(F)cc1F)c1cccs1 (centres undefined) | inactive
CC(C)(C)OC(=O)NCCOCCOCCOc1ccc(-n2ncc3c2CCCC3NC(=O)c2ccccn2)cc1 (centres undefined) | inactive
COc1ccc(-c2cnc(SCC(=O)Nc3nc(C)cs3)n2-c2ccccc2)cc1 | inactive
CCn1c(-c2ccc(C)cc2)cnc1SCC(=O)Nc1nc(C)cs1 | inactive
O=C(NC1CCCc2c1cnn2-c1ccc(F)cc1F)c1ccccc1 (centres undefined) | inactive
Cc1sc(NC(=O)Cc2cccs2)nc1-c1ccccc1 | inactive
CCn1c(C(=O)NCCc2ccc(OC)cc2)cc2sccc21 | inactive
O=C(NC1CCCc2c1cnn2-c1ccccc1F)c1ccc2ncccc2c1 (centres undefined) | inactive
O=C(NC1CCCc2c1cnn2-c1ccc(F)cc1F)c1cccc(=O)[nH]1 (centres undefined) | inactive
